POLI inh: blocks human DNA polymerase iota activity | Q9UNA4 | 390,000 tested, 1% active | Pol iota fluorescent replication assay, 10 min | Potency, µM (titrated, usually from 115 µM), usual class: inhibitors
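Pol iota at 10 nM preincubated 15 min with compounds at room temperature; reaction started with fluorescent substrate, 50 nM final. Fluorescence read kinetically at 0 and 10 min; buffer-only wells as negative control.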
POLH inh: DNA polymerase eta (human) inhibition; AID 588591; Q9Y253; recombinant Pol eta, fluorescent DNA replication assay; Potency, µM (top dose mostly 114 µM), most hits filed as inhibitors; 390,000 tested, 1.2% active
Target sequence (Q9Y253 whole entry, looked up): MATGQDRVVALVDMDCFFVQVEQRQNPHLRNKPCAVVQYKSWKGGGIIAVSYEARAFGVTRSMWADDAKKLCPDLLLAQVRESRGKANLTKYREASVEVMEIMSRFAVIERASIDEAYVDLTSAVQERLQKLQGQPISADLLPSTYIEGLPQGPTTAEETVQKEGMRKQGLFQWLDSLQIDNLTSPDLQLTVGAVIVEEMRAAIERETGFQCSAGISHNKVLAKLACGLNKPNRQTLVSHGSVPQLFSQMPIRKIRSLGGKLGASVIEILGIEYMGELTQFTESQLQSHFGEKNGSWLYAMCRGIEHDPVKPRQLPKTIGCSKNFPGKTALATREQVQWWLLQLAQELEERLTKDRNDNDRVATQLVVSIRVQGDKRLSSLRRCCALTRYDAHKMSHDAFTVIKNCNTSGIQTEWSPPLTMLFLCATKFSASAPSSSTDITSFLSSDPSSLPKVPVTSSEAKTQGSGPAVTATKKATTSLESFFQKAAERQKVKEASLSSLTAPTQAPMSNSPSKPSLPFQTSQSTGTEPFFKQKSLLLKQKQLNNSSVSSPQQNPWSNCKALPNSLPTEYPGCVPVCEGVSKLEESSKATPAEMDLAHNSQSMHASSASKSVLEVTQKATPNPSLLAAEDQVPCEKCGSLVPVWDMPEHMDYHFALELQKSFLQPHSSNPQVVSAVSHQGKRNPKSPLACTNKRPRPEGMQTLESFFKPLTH
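Fluorescent replication assay: 50 nM final substrate added after a 15 min room-temperature compound preincubation with 10 nM enzyme. Signal taken at 0 min and again at 10 min.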
Pol kappa inh: inhibitors of human DNA polymerase kappa; 400,000 tested, 0.53% active; Potency, µM (doses to about 107 µM), usual class: inhibitors; purified Pol kappa, fluorescent DNA synthesis assay, 10 min
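First, compounds were pin-transferred onto 10 nM Pol kappa. After 15 min at room temperature, substrate was added to 50 nM final. Fluorescence was then measured kinetically at 0 and 10 min.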
WRN helicase inh: WRN helicase (human) inhibition | 360,000 tested, 0.46% active | WRN helicase unwinding, fluorescent forked duplex, kinetic | AID 651768 | Potency, µM (highest dose often 114 µM), most hits filed as inhibitors; further: nearly all actives have a fitted effect of over 55% in size
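WRN at 20 nM final was preincubated with compound for 15 min at room temperature; reaction started with 100 nM forked duplex oligonucleotide carrying fluorophore and quencher plus 2 mM ATP (final). Unwinding followed kinetically by red fluorescence (ex 525/em 598 nm).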
FEN1 inhibitor: human FEN1 inhibition | P39748 | AID 588795 | Potency, µM (titrated, usually from 114 µM), most hits filed as inhibitors | Recombinant FEN1 flap cleavage, fluorescence, 15 min | 390,000 tested, 0.35% active; further: nearly all actives have a fitted effect of over 65% in size
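Quantitative HTS format: each compound was titrated, incubated with 10 nM nuclease for 15 min at room temperature, then challenged with flap substrate at 50 nM final. Signal change over 15 min gave concentration–effect curves.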
Pol beta inh-1: DNA polymerase beta (human) inhibition. Potency, µM (series often up to 114 µM), actives largely listed as inhibitors. 340,000 tested, 1.3% active. Pol beta primer extension/strand displacement, fluorescence kinetic. P06746. AID 485314
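Homogeneous kinetic assay of primer extension and strand displacement by 10 nM Pol beta, preincubated 15 min at room temperature with compound before 50 nM substrate (final) was added. Read at 0 and 10 min; four-parameter Hill fit.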
Pol beta inh-2: Validate hits inhibiting human DNA polymerase beta; shares compounds with Pol beta inh-1; Pol beta primer extension/strand displacement, fluorescence kinetic; Potency, µM, usual class: inhibitors; 250 tested, 87% active; AID 540280; calls by dose curve
Klenow inh: counter-screen for DNA polymerase beta inhibitors: Klenow fragment inhibition; shares compounds with Pol beta inh-1; 250 tested, under 10 active; activity change, negative = inhibition, % at 57.1 µM; Klenow exo- polymerase counter-screen, fluorescent DNA substrate
HIV RT counter: counter-screen for DNA polymerase beta inhibitors: HIV-1 RT inhibition | shares compounds with Pol beta inh-1 | HIV-1 RT polymerase activity, counter-screen | activity % (negative = inhibition, positive = activation), % at 57.1 µM | 250 tested, under 10 active | AID 540301
POLB valid: DNA polymerase beta inhibition, radiolabeled validation; 110 tested, 91% active; inhibition, % at 10 µM; shares compounds with Pol beta inh-1; radiolabeled primer extension gel assay, phosphorimager;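 active means inhibition at 10 µM of 30% or more; inconclusive means no clear call, values can overlap the other calls; inactive means inhibition at 10 µM under 30%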
Numbers stand for hits; . = inactive; ? = inconclusive; / = no result shown; ! = a repeat was not active; [ ] = remark or other dose. Most compounds without a hit are left out; they make up all but 2.4% or so of the library. Unless noted, the call rests on the fitted dose curve; in most records, active means well fitted curve in the direction sought with a large enough effect; inconclusive means small, poorly fitted or top-dose-only effect, or another doubt; inactive means no such curve, though single readings can be large; an effect the other way counts as inactive or inconclusive.

SMILES	POLI inh	POLH inh	Pol kappa inh	WRN helicase inh	FEN1 inhibitor	Pol beta inh-1	others
O=C(COC(=O)C1CC(=O)N(Cc2ccco2)C1)c1ccc(OC(=O)c2ccco2)cc1 (stereo not drawn)	18µM	3.2µM	32µM	35µM	?	7.1µM	Pol beta inh-2=8.9;Klenow inh=.;HIV RT counter=?
O=C(O)c1cc(N(Cc2ccccc2O)Cc2cc(O)ccc2O)ccc1O	/	/	11µM	/	/	/
Cc1ccc(S(=O)(=O)N(C)CCCN(C)c2nc(-c3cccs3)nc3ccccc23)cc1	.	/	.	/	.	/
COC(=O)c1ccc(NC(=O)CSc2nc(=O)n(Cc3ccco3)c3c2CCC3)cc1	.	.	.	/	.	.
CN1/C(=C\C=C(C#N)C#N)C(C)(C)c2ccccc21	.	?	.	.	.	.
NS(=O)(=O)c1ccc(N/N=C/c2ccc(C(=O)O)cc2)c([N+](=O)[O-])c1	.	.	.	.	.	.
C=CCn1c(=NC(=O)c2sc3ccccc3c2Cl)sc2cc(S(N)(=O)=O)ccc21	.	?	?	.	.	8.9µM	Pol beta inh-2=14;Klenow inh=.;HIV RT counter=.
CS(=O)(=O)c1ccc2nc(NC(=O)c3ccc(Cl)cc3)sc2c1	?	.	.	.	.	.
Cc1ccccc1NC(=O)Cn1c(=O)n(CCC(=O)NCc2ccc3c(c2)OCO3)c(=O)c2sccc21	.	.	.	/	.	50µM
COc1ccc(C(=O)N2CCCc3ccccc32)cc1Br	.	.	.	.	.	.
COc1ccc(NS(=O)(=O)c2ccc3c(c2)CCCN3C(C)=O)cc1	.	.	.	.	.	.
NS(=O)(=O)c1ccc(NC(=O)c2ccc(-c3ccccc3)cc2)cc1	?	?	?	.	.	14µM	Pol beta inh-2=16;Klenow inh=.;HIV RT counter=.
CCOc1cc(C(=O)NCc2ccco2)cc(OCC)c1OCC	.	.	.	.	.	.
COc1ccccc1/C=C1\SC(=S)N(NS(=O)(=O)c2ccccc2)C1=O	.	?	.	.	.	.
CC(CCc1ccco1)NC(=O)CCc1nnc2ccc(NCc3ccc(Cl)cc3)nn12 (stereo not drawn)	25µM	.	79µM	.[11.6 µM]	.	.
O=C(Nc1nnc(SCc2c(Cl)cccc2Cl)s1)C1CC(=O)N(c2ccc3c(c2)OCCO3)C1 (stereo not drawn)	16µM	?	?	.	.	7.1µM	Pol beta inh-2=?;Klenow inh=.;HIV RT counter=.
Cc1c(C(=O)OCC(=O)NCc2ccco2)cccc1[N+](=O)[O-]	56.2µM	25.1µM	.	.	.	/
O=[N+]([O-])c1ccc(-c2c[nH]c(=S)[nH]2)cc1	?	40µM	?	.[11.6 µM]	.	?
CCCOC(=O)C1=C(C)CS[C@@H]2[C@H](NC(=O)COc3ccccc3)C(=O)N12	.	/	.	/	.	/
CC(=O)c1c(C)oc2ccc(NS(=O)(=O)c3ccc(F)cc3C)cc12	.	.	.	.	.	.
O=S(=O)(c1ccc(F)cc1)N1CCN(c2nc(-c3ccc(F)cc3)nc3cc(Cl)ccc23)CC1	.	/	.	/	.	/
COc1ccccc1C(=O)Nc1ccc(S(=O)(=O)N2CCc3ccccc32)cc1	.	.	.	.	.	.
COc1ccc2[nH]c(C(=O)N/N=C/c3ccc(OC)c(O)c3)cc2c1	.	?	?	.	.	28µM
O=C(COc1ccccc1F)OCc1cc(=O)n2nc(-c3cccs3)sc2n1	?	.	.	/	.	32µM
COc1cccc(/C=N/NC(=O)c2cc(-c3ccccn3)nc3ccccc23)c1O	.	.	.	.	.	/
SMILES	POLI inh	POLH inh	Pol kappa inh	WRN helicase inh	FEN1 inhibitor	Pol beta inh-1	others
CCOc1ccc2[nH]c3c(NCCC(C)C)ncnc3c2c1	.	.	.	.	?	?
COc1ccc(-c2cc3c(=O)n(CC(=O)Nc4ccc(Br)c(C)c4)ccn3n2)cc1OC	.	/	.	/	.	.
COc1ccc(/C=C2\SC(=S)N(CCC(=O)Nc3ccc(C(=O)O)cc3)C2=O)cc1OC	.	32µM	.	.	.	?
O=[N+]([O-])c1ccc(Nc2ccccc2)c2nonc12	.	.	.	.	.	.
O=c1c(O)c(-c2cc(O)c(O)c(O)c2)oc2cc(O)ccc12	/	/	0.24µM	/	/	/
Cc1ccc(C(=O)Oc2ccc(C(=O)COC(=O)C3CC(=O)N(Cc4ccco4)C3)cc2)cc1 (stereo not drawn)	4.5µM	13µM	45µM	?	.	16µM	Pol beta inh-2=14;Klenow inh=.;HIV RT counter=.
Cc1ccc(-c2nnc(Nc3cccc(O)c3)c3ccccc23)cc1S(=O)(=O)NCCO	.	?	.	.	.	.
O=C(OCc1cc(=O)n2c(n1)sc1ccccc12)c1ccc2c(=O)n3c(nc2c1)CCC3	?	?	?	.[11.6 µM]	.	10µM	Pol beta inh-2=13;Klenow inh=.;HIV RT counter=.
O=C(Cn1cnc2sc(-c3ccccc3)cc2c1=O)NCc1ccco1	10µM	7.1µM	32µM	56µM	?	7.9µM	Pol beta inh-2=7.1;Klenow inh=.;HIV RT counter=.
CNc1nc(-c2ccoc2)nc2ccccc12	/	/	.	/	/	/
Cc1cc(-c2nc3c4c5c(sc4[nH]c(=O)n3n2)CCC5)c(C)o1	13µM	13µM	?	?	?	3.5µM	Pol beta inh-2=32;Klenow inh=.;HIV RT counter=.;POLB valid=.
O=C(CSc1nc2c(cnn2-c2ccccc2)c(=O)[nH]1)c1ccc(Cl)cc1	?	?	.	.	?	5µM	Pol beta inh-2=7.1;Klenow inh=.;HIV RT counter=.
Cc1cc2[nH]c3ccccc3c2c(C)n1	.	.	.	.	.	.
Cc1ccc(C(=O)OCC(=O)NCCc2ccc(S(N)(=O)=O)cc2)o1	.	?	.	.	.	/
Cc1ccc(C2Nc3ccc4ccccc4c3C3=C2C(=O)CC(C)(C)C3)o1 (stereo not drawn)	.	.	.	.	.	.
O=C([O-])[C@@H]1[O][Sb+]([O][Sb+]2[O][C@H]([C@H](O)CO)[C@H](O)[C@H](C(=O)[O-])[O]2)[O][C@H]([C@H](O)CO)[C@@H]1O	/	/	.	/	/	/
CCc1nn2c(=O)cc(COc3ccc(NC(=O)c4ccco4)cc3)nc2s1	71µM	.	.	.	.	.
CCn1c(=NC(=O)c2ccc(N3C(=O)CCC3=O)cc2)sc2c(OC)ccc(OC)c21	16µM	?	?	.	?	10µM	Pol beta inh-2=?;Klenow inh=.;HIV RT counter=.;POLB valid=98

Screening results: PubChem, National Center for Advancing Translational Sciences (NCATS)
